52 molecules from PubChem BioAssay AID758 (NMMLSC, 2007) can be followed below.

Among all 190,000 compounds or so, about 110 (0.058%) were called active. Another 2% or so got no clear call; they are omitted. This is one part of a sample in which actives are shown more often than they occur.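 How the source made its calls: active means fluorescent GTP binding to Rab7 beads changed by at least 20 points from the 100% baseline, either direction, mostly lower; inconclusive means compound itself probably fluorescent, or too few beads counted; inactive means the rest.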

In this assay the test system is Rab7 GTPase wild type (dog), Bodipy-FL-GTP binding. Put plainly: wildtype dog Rab7 nucleotide binding alteration – biochemical, multiplex bead flow cytometry, primary screen (AID 758).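 Further: median green fluorescence of bound Bodipy-FL-GTP per Rab7 bead population.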 Particulars: GST-Rab7 beads, fluorescent GTP binding, at 10 µM, actives lie on both sides, untreated = 100%, excess cold GTP = 0%. (A flow cytometer gives signals particle by particle.)
In the case of `S=C(Nc1ccc2c(c1)OCO2)N1CCCC1`, the GTP binding activity (percent of control) is 104% (inactive).

For the molecule `O=C(NC(Cc1c[nH]c2ccccc12)C(=O)O)/C(=C/c1ccco1)NC(=O)c1ccccc1` (configuration not stated), the GTP binding activity (percent of control) was 98% (inactive). Take `O=C(c1snnc1-c1ccccc1)N1CCOCC1`: the GTP binding activity (percent of control) is 100% (inactive). As for `CCc1c(SCCC(=O)O)nc2ccccc2c1C`, the GTP binding activity (percent of control) was 99% (inactive). For the molecule `COc1ccc(-c2[nH]ncc2CN(Cc2nccn2C)C(C)C)cc1F`, the GTP binding activity (percent of control) was 100% (inactive).

For `O=C(CN1C(=O)c2cccc3cccc1c23)Nc1ccccc1`, the GTP binding activity (percent of control) was 98% (inactive).

Consider `Cc1ccccc1NC(=O)c1nn(-c2ccc(F)c(F)c2)ccc1=O`, for which the GTP binding activity (percent of control) is 95% (inactive). `Cc1ccccc1NS(=O)(=O)CCCCC(Cl)(Cl)Cl`: the GTP binding activity (percent of control) was 96% (inactive). Under `O=[N+]([O-])c1cc(S(=O)(=O)CCCN2CCOCC2)ccc1F` stands 95% (inactive). In the case of `CCOC(=O)CCCNC(=O)COC(=O)/C=C/c1ccc2c(c1)OCO2`, the GTP binding activity (percent of control) was 90% (inactive).

For `CC(=O)c1cc(C#N)c(SCC(=O)Nc2nccs2)nc1C`, the GTP binding activity (percent of control) was 96% (inactive). Regarding `O=C(Nc1ccc(Br)cn1)c1ccc([N+](=O)[O-])cc1Cl`, the GTP binding activity (percent of control) was 98% (inactive). Under `CC1CCN(S(=O)(=O)c2ccc(S(=O)(=O)NCc3cccnc3)cc2)CC1` stands 98% (inactive); under `COC(=O)c1c(NC(C)=O)sc(C(=O)Nc2ccccc2OC)c1C`, 106% (inactive).

Consider `O=C(CSc1ccc([N+](=O)[O-])cn1)Nc1ccc(N2CCOCC2)cc1`, for which the GTP binding activity (percent of control) is 95% (inactive). In the case of `CC(Nc1nc(N2CCN(CCO)CC2)nc2ccccc12)c1ccccc1` (configuration not stated), the GTP binding activity (percent of control) is 98% (inactive).

For the molecule `CC1COc2ccccc2N1S(=O)(=O)c1ccccc1` (configuration not stated), the GTP binding activity (percent of control) was 95% (inactive). As for `Cc1ccc(C(=O)Cn2cccn2)cc1`, the GTP binding activity (percent of control) is 106% (inactive).

Regarding `CC(=O)Nc1ccc(Nc2nc3c(S(=O)(=O)c4ccc(C)c(C)c4)nnn3c3ccccc23)cc1`, the GTP binding activity (percent of control) was 97% (inactive).

Consider `CCOc1cnc(-c2c(-c3ccccc3Cl)noc2C)o1`, for which the GTP binding activity (percent of control) is 96% (inactive).

With `Cc1ccc(C)c(Cn2nnc3c(=O)[nH]c(C(=O)Nc4ccc(F)cc4)nc32)c1`, the GTP binding activity (percent of control) is 102% (inactive).

As for `Cc1ccc(CSc2nc3[nH]ncc3c(=O)[nH]2)cc1`, the GTP binding activity (percent of control) was 93% (inactive).

Turning to `Cc1cccc(NS(=O)(=O)c2ccc(C)c(C(N)=O)c2)c1`, the GTP binding activity (percent of control) was 102% (inactive). As to `CSc1nsc(SC)c1NC(=O)OC1CCCCC1`, the GTP binding activity (percent of control) is 20% (active).

For `Cc1c(-c2cccc(Cl)c2)nc2ccccc2c1C(=O)OCC(=O)N(C)C1CCS(=O)(=O)C1` (configuration not stated), the GTP binding activity (percent of control) was 105% (inactive). In the case of `CCCNS(=O)(=O)c1ccc(CCC(=O)N2CCCC2)cc1`, the GTP binding activity (percent of control) was 104% (inactive). In the case of `CCN(CC)C(=O)N(CC)Cc1ccccc1`, the GTP binding activity (percent of control) was 96% (inactive). For the molecule `CC(C)CC(CC(C)C)=NNC(=O)c1ccc(CSc2nncn2C)cc1`, the GTP binding activity (percent of control) was 104% (inactive).

Turning to `Cc1ccc(C(=O)N/C(=C\c2cccs2)C(=O)NCCc2ccccn2)cc1C`, the GTP binding activity (percent of control) is 106% (inactive). For the molecule `CCN(CC)CCNS(=O)(=O)c1ccc(/C=C/C(=O)O)cc1`, the GTP binding activity (percent of control) was 98% (inactive). Under `O=C(Nc1ccccc1F)c1ccccc1-c1ccc(C(F)(F)F)cc1` stands 103% (inactive); under `C=CCN(CC=C)S(=O)(=O)c1ccc(C(=O)Nc2sc3c(c2C(N)=O)CCCCC3)cc1`, 103% (inactive); under `O=C(Cc1ccccc1Cl)N1CCN(c2ccccn2)CC1`, 98% (inactive). Under `NS(=O)(=O)c1cccc(NC(=O)CN2CCCc3ccccc32)c1` stands 93% (inactive).

As for `Cc1ccc(NC(=O)C2(N3CCC3=O)CCCCC2)cc1`, the GTP binding activity (percent of control) was 105% (inactive). As for `S=C(NCCc1ccccc1)N1CCn2cccc2C1c1ccncc1` (configuration not stated), the GTP binding activity (percent of control) is 91% (inactive). On to `NC(N)=N/N=C/c1ccc(Cl)c([N+](=O)[O-])c1`, for which the GTP binding activity (percent of control) is 103% (inactive). Under `CCOC(=O)c1ccc(N2C(=O)CC(N3CCN(C(=O)c4ccccc4)CC3)C2=O)cc1` (configuration not stated) stands 97% (inactive). As for `Cc1cccc(Oc2c([N+](=O)[O-])c(=O)n(C)c3ccccc23)c1`, the GTP binding activity (percent of control) is 100% (inactive). Under `O=C(CC1C(=O)NCCN1Cc1ccc(-c2ccccc2)cc1)NCc1ccncc1` (configuration not stated) stands 96% (inactive). For `O=C(NNC1=C(C(=O)C(F)(F)F)CCC1)c1ccncc1`, the GTP binding activity (percent of control) was 106% (inactive). Take `Cc1ccc(NC(=O)CNCc2ccccn2)cc1S(=O)(=O)N(C)C`: the GTP binding activity (percent of control) is 101% (inactive). In the case of `CCCCN(C(=O)/C=C/c1ccco1)c1c(N)n(CC(C)C)c(=O)[nH]c1=O`, the GTP binding activity (percent of control) was 98% (inactive). Under `COC(=O)c1ccc(COC(=O)c2cnccn2)cc1` stands 105% (inactive). Turning to `CN(C)c1ccc(C2Nc3ccccc3C(=O)N2NS(=O)(=O)c2ccccc2)cc1` (configuration not stated), the GTP binding activity (percent of control) was 95% (inactive). Under `Cc1ccc(N2C(=O)C(CC(=O)Nc3cccc(F)c3)N(CCc3ccncc3)C2=O)cc1` (configuration not stated) stands 97% (inactive); under `CC(O)c1cccc(NC(=O)Cc2cccc3ccccc23)c1` (configuration not stated), 93% (inactive); under `CNC(=O)COC(=O)c1cc(-c2ccc(OC)cc2)nc2ccccc12`, 88% (inactive). In the case of `COc1cc(OC)cc(-c2nc(=S)n3ccsc3n2)c1`, the GTP binding activity (percent of control) is 99% (inactive). For the molecule `Cc1cccc(/C(N)=N/OC(=O)c2ccccc2Cl)c1`, the GTP binding activity (percent of control) is 95% (inactive). Under `CC(C)(C)c1cnnn1-c1ccc([N+](=O)[O-])cc1` stands 94% (inactive); under `O=C(Nc1cccnc1)c1cccc(S(=O)(=O)N2CCCC2)c1`, 94% (inactive).
